# Shown are actives, neighbours in structure and some others; about 1.3% of the full set was active somewhere.
# 14-3-3 Bad PPI: disrupts binding of bovine 14-3-3 zeta to phospho-Bad peptide | P63103 | inhibition, % at 21.7 µM | TR-FRET 14-3-3zeta/Dy647-pBad peptide displacement, 1 h | 220,000 compounds, 0.71% hits;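 active = inhibition above about 70%, limit read from the data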
# Target sequence (P63103 whole entry, looked up): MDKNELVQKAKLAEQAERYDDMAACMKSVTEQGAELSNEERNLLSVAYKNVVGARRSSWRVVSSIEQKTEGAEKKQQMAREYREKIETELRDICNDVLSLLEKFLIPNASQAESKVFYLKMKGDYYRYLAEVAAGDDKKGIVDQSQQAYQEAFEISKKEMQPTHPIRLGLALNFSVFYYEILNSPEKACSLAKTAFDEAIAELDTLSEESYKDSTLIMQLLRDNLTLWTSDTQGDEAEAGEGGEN
# eIF4E-4G inh: eIF4E/eIF4G interaction inhibition in translation initiation. 220,000 compounds, 0.37% hits. inhibition, % at 21.7 µM. AID 782. TR-FRET eIF4E-eIF4GI(517-606) binding, 2 h
# SUMO HTRF inh: inhibitors of human SUMOylation (UBC9); AID 2006; 290,000 compounds, 0.36% hits; HTRF SUMOylation assay, SAE1/SAE2 + UBC9, in vitro; P63279; inhibition, % at 35 µM; in the data active = inhibition above about 50%, passing the limit was not always enough
# Target sequence (P63279 whole entry, looked up): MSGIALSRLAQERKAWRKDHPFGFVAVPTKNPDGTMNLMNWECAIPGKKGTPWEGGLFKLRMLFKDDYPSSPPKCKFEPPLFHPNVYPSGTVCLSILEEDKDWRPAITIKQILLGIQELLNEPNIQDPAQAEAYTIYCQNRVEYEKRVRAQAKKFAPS
# p47phox inh: p47phox (human) inhibition. p47phox/p22phox peptide binding, fluorescence polarization, 2 h. 220,000 compounds, 0.53% hits. inhibition, % at 24.7 µM. AID 1274. P14598
# A number is an active result; – = inactive; · = no result given; + = active, no number; [ ] = another dose, or the depositor's remark.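 The calls were made as follows, unless noted: active = inhibition above about 30% (limit read from the data); inactive = the rest.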
SMILES,14-3-3 Bad PPI,eIF4E-4G inh,SUMO HTRF inh,p47phox inh
Cc1oc(-c2ccc(Cl)cc2)nc1CN1CCC(C(=O)N2CCN(Cc3ccccc3)CC2)CC1,–,–,–,–
COc1cccc(CNc2ncn[nH]2)c1OCc1ccc(F)cc1,–,–,–,–
O=C(N/N=C1/C(=O)c2cccc3cccc1c23)c1ccc(Cl)cc1,85[fluorescence artefact?],–,–,48
COc1ccc(-c2cn[nH]c2-c2ccc(OCc3ccc([N+](=O)[O-])cc3)cc2O)cc1,–,–,–,34.9
COc1ccc(OC)c(NC(=O)C2CCCN2C(=O)C2CCC(C)CC2)c1 (configuration not stated),–,–,–,–
CN(CCCC[C@H](CNCc1ccc(-c2ccccc2)cc1)N1C[C@H](c2ccccc2)N(CCc2ccc(Cl)c(Cl)c2)C(=O)C1=O)Cc1ccc(-c2ccccc2)cc1,–,–,–,51.1
CCc1cccc(NC(=O)Cn2c3[n+](c4ccc(C(F)(F)F)cc42)CCCCC3)c1,–,–,–,–
COc1ccc2c(CC(=O)N[C@@H](Cc3ccccc3)C(=O)O)cc(=O)oc2c1C,·,·,–,·
CN(C)Cc1cc(O)c(CN(C)C)cc1O,–,–,–,37.2
CC1CC(C)CN(CC(=O)Nc2ccc3c(c2)OCCO3)C1 (configuration not stated),–,–,–,31.8
COc1cc(C(=O)N2CCN(Cc3ccccc3C(F)(F)F)CC2)cc(OC)c1OC,–,–,–,–
CCC(Sc1nc(N)c(NC(=O)c2ccco2)c(=O)[nH]1)C(=O)O (configuration not stated),·,·,–,·
CCOC(=O)c1cnc(/N=C/N(C)C)s1,96.9,–,–,–
Cc1cccc2cc(CN(Cc3ccco3)C(=O)Nc3cccc(C#N)c3)c(Cl)nc12,–,–,–,–
O=C(Nc1ccccc1-c1nc2ccccc2s1)c1cccnc1Cl,–,–,58.2,–
COc1cccc(OC)c1C(=O)N1CCN(Cc2ccccc2C(F)(F)F)CC1,84,–,–,–
CCn1c(-c2ccccc2O)n[nH]c1=S,–,–,–,33
CC[n+]1c(/C=C/c2c[nH]c3ccccc23)ccc2cc(C)ccc21,–,32.0,–,–
CCN1CCN(c2nc3c(C)cccn3c(=O)c2C=C(C#N)C#N)CC1,·,·,–,·
Cc1ccc(S(=O)(=O)O/N=C2\CCCc3ccccc32)cc1,–,–,–,45.5
O=C(CNC(=O)C1CCCCC1)Nc1ccccc1Cl,–,–,–,53
Cc1ccc2c(N)c(C)ccc2c1,–,–,–,–
N#Cc1c(-c2cccc(Br)c2)cc(-c2ccco2)[nH]c1=O,–,–,79.3,–
Cc1cnc(C(=O)OCC(=O)c2ccc(-c3ccccc3)cc2)cn1,·,·,–,·
C=CCC(C)(NCc1ccccc1)c1ccco1 (configuration not stated),72.5,–,–,–
SMILES,14-3-3 Bad PPI,eIF4E-4G inh,SUMO HTRF inh,p47phox inh
c1ccc(Cn2nnnc2C(c2cccs2)N2CCSCC2)cc1 (configuration not stated),–,–,–,–
COC(=O)c1c(C)[nH]c(C)c1-c1ccccc1,81[fluorescence artefact?],–,–,–
CC(C)OCCCNc1ccc(N2C(=O)CCCC2=O)cc1[N+](=O)[O-],·,·,–,·
COC(=O)c1cc(C)nc2c1C(=O)C(=O)C=C2N1CCOCC1,·,·,98.7,·
O=C(CSc1nnc2ccc(-c3cccnc3)nn12)Nc1ccc(F)cc1F,–,–,–,–
COc1ccc2ccccc2c1C1CC(=O)N2CN(C)CSC2=C1C#N (configuration not stated),–,49[fluorescence artefact?],–,–
Cc1cccc(-[n+]2c(C)cc(C)c3c(=O)[nH]c(=O)[nH]c32)c1,–,–,–,–
Cc1ccc2nc(-c3ccc(NC(=O)CNC4CC4)cc3)sc2c1,80,–,–,–
O=C(Nc1nccs1)c1cccc2ccccc12,·,·,–,·
Cc1ccc(P(=O)(O)c2ccc(C)cc2)cc1,·,·,–,64.5
N#CC12COC3(CCCCC3C1(C#N)C#N)OC2=N (configuration not stated),–,–,–,–
OCCN1CCN(CC(O)COc2ccc(-c3ccccc3)cc2)CC1 (configuration not stated),84,–,–,–
Cc1ccccc1NC(=O)CN1C(=O)S/C(=C\c2cccn2-c2cccc(C(=O)O)c2)C1=O,–,–,–,–
CCOC(=O)c1c(CN2CCN(C)CC2)oc2ccc(OC)cc12,79,–,–,–
COc1ccc(O)c(C(=O)c2cc(SCC(=O)O)c3nc4sc5c(c4c(=O)n3c2)CCCC5)c1,–,39,–,–
O=C(CCc1ccc(S(=O)(=O)N2CCOCC2)cc1)Nc1ccc2c(c1)OCCO2,–,–,–,–
CC(C)Nc1nc2ccccc2c(=O)[nH]1,90,–,–,–
CCC(c1nnnn1Cc1ccc(F)cc1)N1CCN(C2CCCCC2)CC1 (configuration not stated),–,–,–,–
CCc1n[nH]c(=O)n1Cn1c(CC)n[nH]c1=O,–,–,–,37
O=C(NC1CCC(O)CC1)c1cc(-c2ccco2)nc2ccccc12 (configuration not stated),–,40,–,–
Cc1ccc(NC(=O)CN2C(=O)S/C(=C\c3cccn3-c3cccc(C(=O)O)c3)C2=O)cc1C,–,–,64,–
O=C(O)CN1C(=O)/C(=C\c2cc(Br)ccc2OCc2ccc([N+](=O)[O-])cc2)SC1=S,·,·,51,·
CC(C)(C)C1CCC(OCC(O)CN2CCCC2)CC1 (configuration not stated),–,–,–,–
COc1cccc(C(=O)NCC2(c3ccc(OC)c(OC)c3)CCCC2)c1,·,·,–,·
c1ccc2c(c1)SCc1nnc(-c3ccncc3)n1-2,–,–,–,–
SMILES,14-3-3 Bad PPI,eIF4E-4G inh,SUMO HTRF inh,p47phox inh
Cc1ccc(NC(=O)c2ccc(-n3cccn3)c([N+](=O)[O-])c2)cc1,–,–,–,–
Cc1ccc(CNC(=O)CN2C(=O)c3ccccc3S2(=O)=O)cc1,·,·,–,·
CCCCN(C)C(=O)C1CCN(CCCc2ccccc2)CC1,80,–,–,–
COc1nc(-c2ccccc2)ccc1-c1noc(COc2ccccc2)n1,82,–,–,–
Cc1ccc2cc3c(N)c4c(C)ccc(C)c4nc3nc2c1,–,–,–,31
N#Cc1c(=O)c2nc(NCc3ccccc3)ncc2n2ccccc12,–,–,50.9,–
CC(NC(=O)c1ccc(CS(C)(=O)=O)cc1)C1CC2CCC1C2 (configuration not stated),·,·,–,·
O=C(Nc1ccc2c(c1)OCCO2)c1cc(F)c(F)cc1Cl,·,·,–,·
COc1ccc(OC)c(Nc2ncnc3sccc23)c1,·,·,–,·
O=S(=O)(c1cc(F)cc(F)c1)N1CCN(c2ncccn2)CC1,–,–,–,–
Cc1ccc(C(=O)O/N=C2\CCCc3ccccc32)cc1,–,–,–,–
Cc1ccc(S(=O)(=O)/N=C2/NC(=O)/C(=C/c3ccc(Br)o3)S2)cc1,–,–,–,–
COc1cc2c(C#N)c(N3CCN(C)CC3)nc(N)c2c(N)n1,–,–,99,–
O=[N+]([O-])c1cc(CN2CCOCC2)c2cccnc2c1O,–,33,89,–
COc1ccc(CCNC(=O)CCCn2c(SCC(N)=O)nc3cc4c(cc3c2=O)OCO4)cc1OC,–,–,–,–
O=[N+]([O-])c1ccc(Sc2cccc[n+]2[O-])c2nonc12,–,–,66,–
COc1ccc(-c2oc(NC(=O)c3ccc(C)cc3)c(C#N)c2-c2ccc(OC)cc2)cc1,87[fluorescence artefact?],–,–,–

# Compound activity (PubChem)
